# Data: PubChem BioAssay (EPA / NIEHS)
# Inconclusive results are not listed. More than one record can exist for a structure, and the calls need not agree. Activity calls are given as the source filed them. The calls were made as follows, unless noted: active = hit-call score of the fitted dose curve at least 0.9, where 1 is the maximum; inconclusive = response in the unintended direction; inactive = score below 0.9.
# How the values were obtained:
# [1] = molecular target: Oxysterols receptor LXR-beta (Homo sapiens) (UniProt P55055); assay: ATG_LXRb_TRANS: Attagene TRANS-FACTORIAL HepG2 Assay for human Liver X Receptor beta (LXRb) (AID 2282981); details: HepG2 Attagene TRANS GAL4-LXRb reporter, mRNA
# Method in brief: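 Liver-derived HepG2 cells transfected with Gal4-responsive reporters were dosed for 24 h. Activation was scored as rise in reporter mRNA, by RT-PCR and capillary electrophoresis, above DMSO baseline.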
# [2] = molecular target: Hepatocyte nuclear factor 4-alpha (Homo sapiens) (UniProt P41235); assay: ATG_HNF4a_TRANS: Attagene TRANS-FACTORIAL HepG2 Assay for human Hepatocyte Nuclear Factor 4 alpha (HNF4a) (AID 2282982); details: HepG2 HNF4a transactivation reporter, mRNA readout
# Method in brief: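 Using HepG2 liver cells transfected with GAL4-UAS reporter units, chemical-induced mRNA increases were assessed after 24 hours. Fluorescent RT-PCR fragments were separated by capillary electrophoresis and compared with DMSO negative controls.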
# [3] = ATG_M_06_TRANS: Attagene TRANS-FACTORIAL HepG2 Assay for M06 Transcription Factor (Internal Marker) (AID 2282983); details: HepG2 Attagene TRANS M06 internal marker reporter;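 also: reporter transcript level by RT-PCR then capillary electrophoresis fluorescence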
# Method in brief: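 Multi-reporter-transfected HepG2, 24 h treatment; reporter transcripts quantified via RT-PCR, primer-extension labelling and CE. DMSO-normalized gain-of-signal fit.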
# [4] = ATG_M_32_TRANS: Attagene TRANS-FACTORIAL HepG2 Assay for M32 Transcription Factor (Internal Marker) (AID 2282984); details: HepG2 Attagene TRANS M32 internal marker reporter;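 also: transcript level of a background control reporter unit measured by RT-PCR and capillary electrophoresis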
# Method in brief: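 Fluorescence-detected mRNA induction, HepG2 liver cells, 24 h after dosing. Multiple GAL4-UAS reporter units introduced by transient transfection; background-control endpoint analysed for gain of signal against DMSO.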
# [5] = molecular target: Nuclear receptor subfamily 4 group A member 2 (Homo sapiens) (UniProt P43354); assay: ATG_NURR1_TRANS: Attagene TRANS-FACTORIAL HepG2 Assay for human Nuclear Receptor Related Protein 1 (NURR1) (AID 2282985); details: HepG2 Attagene TRANS reporter, mRNA readout
# Method in brief: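 Chimeric NR-Gal4 proteins were expressed in human HepG2 cells bearing GAL4-UAS reporter units, and induced reporter mRNA was quantified 24 h post-dosing by RT-PCR and capillary electrophoresis.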
# [6] = molecular target: Transcriptional activator Myb (Homo sapiens) (UniProt P10242); assay: ATG_Myb_CIS: Attagene CIS-FACTORIAL HepG2 Assay for human Myeloblastosis (Myb) Proto-Oncogene Transcription Factor (AID 2282986; active = hit-call score of the fitted dose curve at least 0.9, where 1 is the maximum; inactive = score below 0.9); details: HepG2 Attagene CIS-FACTORIAL Myb reporter transcription; actives raise or lower the signal
# Method in brief: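 Transiently transfected HepG2 cells carrying a multiplexed cis-promoter reporter set report endogenous Myb activity after 24 h compound exposure. Reporter mRNA is read by RT-PCR with capillary electrophoresis of fluorescent products, fitted bidirectionally against DMSO.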
# [7] = molecular target: Nuclear respiratory factor 1 (Homo sapiens) (UniProt Q16656); assay: ATG_NRF1_CIS: Attagene CIS-FACTORIAL HepG2 Assay for human Nuclear Respiratory Factor 1 (NRF1) Orphan Gene (AID 2282987; active = hit-call score of the fitted dose curve at least 0.9, where 1 is the maximum; inactive = score below 0.9); details: HepG2 NRF1 cis-element reporter, Attagene multiplex; actives raise or lower the signal
# Method in brief: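 HepG2 cells transiently transfected with multiple cis-regulated reporter units, exposed 24 h. Reporter mRNAs measured by RT-PCR, fluorescent labelling, HpaI digestion and capillary electrophoresis; bidirectional fitting against DMSO.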
# [8] = ATG_NFI_CIS: Attagene CIS-FACTORIAL HepG2 Assay for human Nuclear Factor I (NFI) (AID 2282989; active = hit-call score of the fitted dose curve at least 0.9, where 1 is the maximum; inactive = score below 0.9); details: HepG2 cis-regulatory reporter, NFI response element transcription; actives raise or lower the signal
# Method in brief: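 After transient transfection of HepG2 with cis-promoter reporter constructs and 24 h dosing, RNA is reverse-transcribed, amplified, 6-FAM end-labelled and HpaI-digested before capillary analysis. Bidirectional curve fitting against DMSO.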
# [9] = molecular target: Oxysterols receptor LXR-alpha (Homo sapiens) (UniProt Q13133); assay: ATG_LXRa_TRANS: Attagene TRANS-FACTORIAL HepG2 Assay for human Liver X Receptor alpha (LXRa) (AID 2282980); details: HepG2 Attagene TRANS reporter, LXRa transactivation
# Method in brief: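 In this multiplexed TRANS system, compounds act on HepG2 cells carrying GAL4-UAS reporter units and a receptor-GAL4 fusion for 24 h. Induced reporter RNA is amplified, fluorescently labelled and sized by capillary electrophoresis, with DMSO as baseline.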
# [10] = molecular target: Bile acid receptor (Homo sapiens) (UniProt Q96RI1); assay: ATG_FXR_TRANS: Attagene TRANS-FACTORIAL HepG2 Assay for Farnesoid X Receptor (FXR) (AID 2282979); details: HepG2 Attagene TRANS FXR-GAL4 reporter transcription;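 also: hits raise reporter mRNA above DMSO so AC50 marks FXR activation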
# Method in brief: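 After 24 h chemical treatment of transfected HepG2 cells, GAL4-UAS reporter transcripts driven by an exogenous FXR-GAL4 fusion were measured by RT-PCR and capillary electrophoresis. Increases over DMSO were fitted.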
# Chain of Nuclear respiratory factor 1 (Homo sapiens) (Q16656 whole entry, looked up): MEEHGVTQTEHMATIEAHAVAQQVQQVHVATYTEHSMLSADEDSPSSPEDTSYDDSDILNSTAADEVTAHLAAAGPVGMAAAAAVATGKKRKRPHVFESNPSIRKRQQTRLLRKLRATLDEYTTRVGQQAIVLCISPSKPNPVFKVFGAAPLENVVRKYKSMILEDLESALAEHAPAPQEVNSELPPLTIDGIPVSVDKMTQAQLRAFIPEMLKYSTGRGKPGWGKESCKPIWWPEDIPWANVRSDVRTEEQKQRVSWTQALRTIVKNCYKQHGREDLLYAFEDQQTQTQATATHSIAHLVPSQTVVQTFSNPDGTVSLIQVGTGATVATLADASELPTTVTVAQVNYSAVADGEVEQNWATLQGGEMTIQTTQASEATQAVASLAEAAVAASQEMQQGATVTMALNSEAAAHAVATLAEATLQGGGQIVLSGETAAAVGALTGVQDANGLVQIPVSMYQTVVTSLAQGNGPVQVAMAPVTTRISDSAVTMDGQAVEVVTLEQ
# Chain of Transcriptional activator Myb (Homo sapiens) (P10242 whole entry, looked up): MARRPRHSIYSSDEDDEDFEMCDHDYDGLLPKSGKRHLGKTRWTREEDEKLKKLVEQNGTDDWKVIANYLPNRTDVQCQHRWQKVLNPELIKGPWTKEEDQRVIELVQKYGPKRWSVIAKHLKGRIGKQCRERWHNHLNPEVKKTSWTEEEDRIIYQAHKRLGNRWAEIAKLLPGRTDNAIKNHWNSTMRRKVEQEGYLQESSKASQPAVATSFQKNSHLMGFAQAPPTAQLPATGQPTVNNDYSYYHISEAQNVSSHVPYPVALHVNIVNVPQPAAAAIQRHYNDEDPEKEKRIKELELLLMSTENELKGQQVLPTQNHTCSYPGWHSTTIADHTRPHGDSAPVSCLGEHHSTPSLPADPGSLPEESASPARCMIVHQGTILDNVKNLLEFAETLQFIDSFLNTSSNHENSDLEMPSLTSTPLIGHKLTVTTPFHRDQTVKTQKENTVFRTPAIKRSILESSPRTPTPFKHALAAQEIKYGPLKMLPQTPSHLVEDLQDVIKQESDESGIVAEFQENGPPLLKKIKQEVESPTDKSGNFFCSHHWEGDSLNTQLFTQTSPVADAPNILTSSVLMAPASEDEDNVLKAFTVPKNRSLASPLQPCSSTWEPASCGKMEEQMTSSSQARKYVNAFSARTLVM
# Chain of Oxysterols receptor LXR-alpha (Homo sapiens) (Q13133 whole entry, looked up, the tested form may be a part): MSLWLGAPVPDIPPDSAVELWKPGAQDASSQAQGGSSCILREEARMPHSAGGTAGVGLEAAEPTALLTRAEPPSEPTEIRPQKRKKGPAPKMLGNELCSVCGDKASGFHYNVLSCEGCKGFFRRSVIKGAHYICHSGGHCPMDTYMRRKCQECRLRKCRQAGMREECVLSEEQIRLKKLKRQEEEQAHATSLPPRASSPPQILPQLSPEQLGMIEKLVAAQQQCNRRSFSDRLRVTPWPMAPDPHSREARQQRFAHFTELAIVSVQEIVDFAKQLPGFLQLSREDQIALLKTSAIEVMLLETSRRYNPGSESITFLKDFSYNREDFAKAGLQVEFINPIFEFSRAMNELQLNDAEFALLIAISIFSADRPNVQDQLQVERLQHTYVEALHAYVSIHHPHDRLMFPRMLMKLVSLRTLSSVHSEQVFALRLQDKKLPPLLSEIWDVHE
# Chain of Oxysterols receptor LXR-beta (Homo sapiens) (P55055 whole entry, looked up, the tested form may be a part): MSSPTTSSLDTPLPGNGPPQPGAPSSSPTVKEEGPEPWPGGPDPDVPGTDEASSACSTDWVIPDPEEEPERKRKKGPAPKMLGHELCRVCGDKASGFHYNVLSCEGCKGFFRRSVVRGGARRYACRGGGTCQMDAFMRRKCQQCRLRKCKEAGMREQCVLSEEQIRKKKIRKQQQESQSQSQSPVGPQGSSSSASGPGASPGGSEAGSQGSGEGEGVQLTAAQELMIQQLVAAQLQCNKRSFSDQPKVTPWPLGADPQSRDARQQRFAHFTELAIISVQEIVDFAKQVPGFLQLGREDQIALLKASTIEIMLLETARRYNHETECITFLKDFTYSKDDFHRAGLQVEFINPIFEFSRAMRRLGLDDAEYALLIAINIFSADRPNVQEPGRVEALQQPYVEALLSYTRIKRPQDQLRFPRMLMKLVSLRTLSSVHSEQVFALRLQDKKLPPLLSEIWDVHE
# Chain of Nuclear receptor subfamily 4 group A member 2 (Homo sapiens) (P43354 whole entry, looked up, the tested form may be a part): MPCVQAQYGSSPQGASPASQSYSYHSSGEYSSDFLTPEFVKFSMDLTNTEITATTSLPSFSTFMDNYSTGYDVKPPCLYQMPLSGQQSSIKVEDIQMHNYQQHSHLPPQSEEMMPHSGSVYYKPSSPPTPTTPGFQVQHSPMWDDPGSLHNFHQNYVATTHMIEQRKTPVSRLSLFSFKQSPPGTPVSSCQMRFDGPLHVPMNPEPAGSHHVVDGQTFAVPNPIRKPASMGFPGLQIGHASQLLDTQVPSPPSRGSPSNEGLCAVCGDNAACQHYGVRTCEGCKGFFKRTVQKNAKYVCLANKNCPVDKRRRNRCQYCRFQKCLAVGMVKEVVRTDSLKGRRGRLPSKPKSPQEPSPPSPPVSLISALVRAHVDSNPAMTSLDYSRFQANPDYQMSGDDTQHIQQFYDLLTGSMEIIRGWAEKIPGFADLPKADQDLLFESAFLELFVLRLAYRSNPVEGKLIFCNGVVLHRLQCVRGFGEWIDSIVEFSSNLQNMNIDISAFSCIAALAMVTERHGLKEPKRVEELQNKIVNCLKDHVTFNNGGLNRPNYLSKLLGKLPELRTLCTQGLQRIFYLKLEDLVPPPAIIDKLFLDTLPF
# Chain of Hepatocyte nuclear factor 4-alpha (Homo sapiens) (P41235 whole entry, looked up, the tested form may be a part): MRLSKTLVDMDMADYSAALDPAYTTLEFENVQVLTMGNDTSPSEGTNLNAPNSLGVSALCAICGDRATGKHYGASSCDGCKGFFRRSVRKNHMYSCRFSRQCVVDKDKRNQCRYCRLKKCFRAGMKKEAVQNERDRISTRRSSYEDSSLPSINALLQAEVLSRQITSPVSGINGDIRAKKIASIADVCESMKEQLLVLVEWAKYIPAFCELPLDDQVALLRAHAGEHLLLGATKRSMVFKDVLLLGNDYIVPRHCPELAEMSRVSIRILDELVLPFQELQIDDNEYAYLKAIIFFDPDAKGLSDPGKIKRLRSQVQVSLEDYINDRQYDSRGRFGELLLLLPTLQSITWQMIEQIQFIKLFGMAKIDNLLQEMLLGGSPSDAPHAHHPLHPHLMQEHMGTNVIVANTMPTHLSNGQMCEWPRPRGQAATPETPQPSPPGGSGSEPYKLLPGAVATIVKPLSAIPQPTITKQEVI
# Chain of Bile acid receptor (Homo sapiens) (Q96RI1 whole entry, looked up, the tested form may be a part): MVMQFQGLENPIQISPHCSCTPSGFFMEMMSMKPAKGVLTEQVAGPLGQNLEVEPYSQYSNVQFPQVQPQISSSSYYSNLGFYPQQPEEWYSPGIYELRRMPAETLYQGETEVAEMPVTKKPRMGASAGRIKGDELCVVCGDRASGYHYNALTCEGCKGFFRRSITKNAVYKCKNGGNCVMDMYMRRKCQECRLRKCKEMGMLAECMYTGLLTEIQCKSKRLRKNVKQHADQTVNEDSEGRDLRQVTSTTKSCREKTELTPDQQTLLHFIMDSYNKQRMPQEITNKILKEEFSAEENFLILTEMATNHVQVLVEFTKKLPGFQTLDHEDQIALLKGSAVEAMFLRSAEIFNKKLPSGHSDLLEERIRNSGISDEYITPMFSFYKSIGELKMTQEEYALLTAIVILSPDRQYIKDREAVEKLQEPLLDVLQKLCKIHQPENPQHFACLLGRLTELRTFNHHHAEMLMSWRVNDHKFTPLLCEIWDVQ
SMILES,outcome [1],outcome [2],outcome [3],outcome [4],outcome [5],outcome [6],outcome [7],outcome [8],outcome [9],AC50 [10],outcome [10],AC50 [6],AC50 [7]
COc1ccc(OC(F)(F)F)cc1CN[C@H]1CCCN[C@H]1c1ccccc1,inactive,inactive,inactive,inactive,inactive,inactive,inactive,inactive,,,,,
O=[Si]=O,inactive,inactive,inactive,inactive,inactive,inactive,inactive,inactive,inactive,,,,
CC(C)c1cccc(C(C)C)c1NC(=O)NS(=O)(=O)c1cc(C(C)(C)O)co1,inactive,inactive,inactive,,inactive,inactive,inactive,inactive,,,,,
O=Cc1ccccc1C=O,inactive,,inactive,inactive,inactive,inactive,inactive,inactive,inactive,,,,
CS(=O)(=O)c1ccc([C@@H](C[C@H]2CCC(=O)C2)C(=O)Nc2cnccn2)cc1Cl,inactive,inactive,inactive,inactive,inactive,inactive,inactive,inactive,inactive,,,,
NC1CCCCC1,,inactive,inactive,,,inactive,inactive,inactive,inactive,,,,
CC(=O)CC(c1ccccc1)c1c(O)c2ccccc2oc1=O (stereo unspecified),inactive,,inactive,inactive,inactive,inactive,inactive,inactive,inactive,,,,
CC(C)NCC(O)c1ccc(O)c(O)c1 (stereo unspecified),,,inactive,,inactive,inactive,inactive,inactive,inactive,,,,
NCCOCCOCCN,inactive,,inactive,inactive,inactive,inactive,inactive,inactive,,,,,
Cc1c(C)c2c(c(C)c1O)CCC(C)(COc1ccc(CC3SC(=O)NC3=O)cc1)O2 (stereo unspecified),,,,inactive,inactive,inactive,inactive,inactive,,17.4 µM (active),,,
CCCCCCCCCC[N+](C)(C)[O-],inactive,,,inactive,,inactive,inactive,inactive,inactive,,,,
CN(C)C(=O)NC1(c2ccccc2)CCN(CC[C@@]2(c3ccc(F)c(F)c3)CN(C(=O)c3ccccc3)CCO2)CC1,,,,,,inactive,inactive,inactive,,,inactive,,
C#CC(O)C(CC)CCCC (stereo unspecified),,,,inactive,inactive,inactive,inactive,inactive,inactive,,,,
COc1ccc(C(=O)Nc2nc3ccccc3c(NCc3ccccc3)c2C#N)cc1,inactive,inactive,,,inactive,inactive,inactive,inactive,inactive,,,,
N[C@@H](Cc1c[nH]c2ccccc12)C(=O)O,inactive,,,inactive,,inactive,inactive,inactive,inactive,,,,
OCC(CO)n1cnc(-c2ccc(F)cc2)c1-c1ccnc(Oc2ccccc2)n1,inactive,,inactive,,,inactive,inactive,inactive,,,,,
CCCC[C@H]1CN(CC2CCOCC2)C(=O)OC12CCN(C1(C)CCN(C(=O)c3c(C)ncnc3C)CC1)CC2,inactive,,,inactive,inactive,inactive,inactive,inactive,inactive,,,,
CC(=O)O[C@]1(C(C)=O)CC[C@H]2[C@@H]3C=C(Cl)C4=CC(=O)[C@@H]5C[C@@H]5[C@]4(C)[C@H]3CC[C@@]21C,inactive,inactive,inactive,inactive,inactive,inactive,inactive,inactive,inactive,,,50.8 µM (active),26.8 µM (active)
C=CCCCCCCCCCCCC,inactive,inactive,,,inactive,inactive,inactive,inactive,,,,,
CCc1cc(C2=C(C(=O)O)N(c3ccccc3C(F)(F)F)S(=O)(=O)c3ccccc32)cc2c1OCO2,,,inactive,inactive,,inactive,inactive,inactive,,,,,
CC(C)c1cccc(C(C)C)c1,,inactive,,,,inactive,inactive,inactive,,,,,
